This is an account of results in PubChem BioAssay.

In general, inhibition refers to the relative decrease from the control value, in per cent.

Structures are written as SMILES. Activity calls are given as the source filed them. The rule behind the calls is not given here.

Sequence of Pantothenate synthetase (Mycobacterium tuberculosis (strain ATCC 25618 / H37Rv)) (P9WIL5 whole entry, looked up): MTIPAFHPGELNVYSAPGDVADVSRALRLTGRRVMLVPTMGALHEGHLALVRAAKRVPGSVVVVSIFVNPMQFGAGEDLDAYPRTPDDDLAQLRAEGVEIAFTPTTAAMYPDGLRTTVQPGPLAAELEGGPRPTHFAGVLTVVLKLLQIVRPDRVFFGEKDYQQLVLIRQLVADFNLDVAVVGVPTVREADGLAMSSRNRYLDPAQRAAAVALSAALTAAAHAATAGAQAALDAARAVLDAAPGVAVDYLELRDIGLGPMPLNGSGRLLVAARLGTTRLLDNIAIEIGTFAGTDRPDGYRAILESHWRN

The experiment concerns the target Pantothenate synthetase (Mycobacterium tuberculosis (strain ATCC 25618 / H37Rv)) (UniProt P9WIL5). As to the kind of experiment: Recombinant Mtb pantothenate synthetase (PanC) inhibitors, coupled enzyme, confirmatory (AID 375).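 Note: 0% = full reaction with vehicle and 100% = no enzyme background.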 The conditions noted are these: coupled enzyme assay; at 10 µM, active compounds read high.
`COc1cc2cc(C(c3nnnn3C3CCCC3)N3CCCCCC3)c(=O)[nH]c2cc1OC` (stereo not given): the inhibition is 5% (inactive).

Take `Cc1cc(C)c2c(CC(=O)NCc3ccco3)coc2c1`: the inhibition was 0% (inactive).

For the compound `Nc1nc2n(n1)C(c1c(F)cccc1Cl)CC(c1ccc(F)cc1)N2` (stereo not given), the inhibition was 1% (inactive).

Turning to `O=c1c2cnn(-c3ccccc3)c2ncn1/N=C/c1ccncc1`, the inhibition is 5% (inactive).

`COc1ccc(/C(O)=C2/C(=O)C(=O)N(CCCN(C)C)C2c2ccc(Cl)cc2)cc1OC` (stereo not given): the inhibition is 3% (inactive).

`Cc1ccc(Nc2nc(N)nc(CN3CCCCCC3)n2)cc1`: the inhibition is 2% (inactive).

`Cc1cc(C)nc(SCc2ccc3nonc3c2)n1`: the inhibition is 1% (inactive).

In the case of `CCOc1ccc(C2CC(c3cccc(OC)c3)Nc3nc(N)nn32)cc1` (stereo not given), the inhibition was 0% (inactive).

Consider `CCOC(=O)CSc1nnc(-c2ccc(NS(=O)(=O)c3ccc(C)cc3)cc2)o1`, for which the inhibition was 0% (inactive).

For the compound `OCCN(CCO)c1nc(N2CCCCC2)c2nc(N(CCO)CCO)nc(N3CCCCC3)c2n1`, the inhibition was 0% (inactive).

Regarding `CN(C=C1C(=O)CC(C)(C)CC1=O)CCN1CCNCC1`, the inhibition is 1% (inactive).

Regarding `CNCCC(Oc1ccc(C(F)(F)F)cc1)c1ccccc1` (stereo not given), the inhibition is 4% (inactive).

For the compound `C=CCn1c(-c2cccs2)nc2nc3ccccc3nc21`, the inhibition was 0% (inactive).

As to `CCOC(=O)c1c2n(c3ccc(O)cc13)CCCCC2`, the inhibition is 0% (inactive).

Regarding `CN(C)CCN1C(=O)c2oc3ccc(Cl)cc3c(=O)c2C1c1cccc(Br)c1` (stereo not given), the inhibition is 0% (inactive).

For the compound `CCCN1C2CCCC1CC(NC(=O)Nc1cccc(C(C)=O)c1)C2` (stereo not given), the inhibition is 1% (inactive).

In the case of `O=C(NC12CC3CC(CC(C3)C1)C2)N1CCN(C(=O)C2CCCO2)CC1` (stereo not given), the inhibition is 7% (inactive).

As to `Cc1ccc(S(=O)(=O)N2CCN(CCO)CC2)cc1-c1nnc2c3ccccc3c(C)nn12`, the inhibition is 0% (inactive).

For `CCc1c(C(=O)N2CCOCC2)csc1C`, the inhibition is 0% (inactive).

For `Cc1cc(C)n(-c2nc3sc4c(c3c3nnc(SC(C)C)n23)CC(C)(C)OC4)n1`, the inhibition was 0% (inactive).

For `O=C(NCc1ccco1)c1ccccc1Nc1ccc(F)cc1`, the inhibition is 0% (inactive).

Regarding `COC(=O)c1[nH]c2c(c1C)C(=O)CC(c1cc(OC)ccc1OC)C2` (stereo not given), the inhibition was 0% (inactive).

For the compound `CCOc1ccccc1NC(=O)CCSc1nc2n[nH]c(C)c2c(=N)n1-c1ccccc1Cl`, the inhibition was 10% (inactive).

On to `CCCCN1C[C@H](O)[C@@H](O)[C@H](O)[C@H]1CO`, for which the inhibition was 0% (inactive).

`CC(C)CN(C(=O)COC(=O)Cc1n[nH]c(=O)c2ccccc12)C1CCS(=O)(=O)C1` (stereo not given): the inhibition was 2% (inactive).

`COc1cc(C(N)=O)ccc1OCc1ccccc1`: the inhibition is 3% (inactive).

Regarding `Nn1c(SCC(=O)Nc2ccc(F)cc2)nnc1-c1cccnc1`, the inhibition is 0% (inactive).

On to `CC(C)(C)C(=O)Cn1c(=N)n(Cc2ccccc2)c2ccccc21`, for which the inhibition was 8% (inactive).

Consider `O=C(COc1ccccc1)NCCSCc1ccco1`, for which the inhibition was 0% (inactive).

Turning to `CC12CCC(C(=O)O)(c3nc(C#N)c(C#N)nc31)C2(C)C` (stereo not given), the inhibition is 13% (inactive).

As for `CCOc1ccc(-c2cc(CCCC(=O)N3CCN(c4ccc(OC)cc4)CC3)no2)cc1`, the inhibition is 0% (inactive).

For the compound `CCN(CC)C(=O)CSC1=C(C#N)C(c2ccco2)C(C(=O)OCCOC)=C(C)N1` (stereo not given), the inhibition was 0% (inactive).

On to `Cc1cccn2c(=O)c3cc(C#N)c(=NC(=O)c4ccncc4)n(Cc4ccco4)c3nc12`, for which the inhibition was 0% (inactive).

With `Cn1c(=O)c2ncn(CC(=O)NCCOc3ccc(C(C)(C)C)cc3)c2n(C)c1=O`, the inhibition was 0% (inactive).

For the compound `CCCOc1ccc(NC2=CC(=O)CC(C)(C)C2)cc1`, the inhibition was 0% (inactive).

As to `O=C(Nc1cccc(Cl)c1)N1CCN(c2ncccn2)CC1`, the inhibition was 1% (inactive).

Consider `Cc1nn(-c2ccccc2)c2c1C(=O)NC(=O)C(C)(C)C2`, for which the inhibition is 0% (inactive).

As to `O=C(CSc1nnc(-c2ccccc2)o1)N1CCN(c2ccccc2)CC1`, the inhibition was 0% (inactive).

In the case of `O=C(CSCc1cccs1)N1CCCC1`, the inhibition is 3% (inactive).

Regarding `COc1cc(OC)cc(C(=O)NCCN2CCOCC2)c1`, the inhibition was 0% (inactive).
